From ChEMBL document CHEMBL4513146, “CO-ADD screening of Karazin Kharkiv National University (Ukraine) compounds” come the findings set out here.

One assay relates to Staphylococcus aureus. The following applies: Concentration 32 ug.mL-1;; ASSAY_TEST Inhibition of Bacterial Growth; detection method Absorption (OD600); MEDIA CAMHB; plate type 384well; NBS; CORNING #3640; time 18 hr.
The subject of the next assay is Escherichia coli. The following applies: Concentration 32 ug.mL-1;; ASSAY_TEST Inhibition of Bacterial Growth; detection method Absorption (OD600); MEDIA CAMHB; plate type 384well; NBS; CORNING #3640; time 18 hr.

Molecules are shown by their SMILES. Results with a measured potency or affinity are listed apart.

In general, Inhibition refers to the relative decrease from the control value, in per cent. On to `COc1ccc(NC(=O)Cn2nc3ccc(SCc4ccc(Cl)cc4)nn3c2=O)cc1`, for which the Inhibition with Staphylococcus aureus is -5.92%; with Escherichia coli, -10.26%.

`COc1cc(OC)c(NC(=O)Cn2nc3c(Sc4cccc(C)c4)nccn3c2=O)cc1Cl`: the values for the Inhibition in the assay with Staphylococcus aureus and with Escherichia coli were 10.36% and -1.94%, respectively.

`Cc1ccc(NC(=O)Cn2nc3ccc(-c4ccc(Cl)cc4)nn3c2=O)cc1`: the Inhibition was 0.77% in the assay with Staphylococcus aureus and -0.85% with Escherichia coli.

Regarding `CCc1ccccc1NC(=O)Cn1nc2n(CCC(C)C)c(=O)c3sccc3n2c1=O`, the Inhibition with Staphylococcus aureus is -2.34%; with Escherichia coli, -9.52%.

For the molecule `O=c1c2sccc2n2c(=O)n(Cc3ccccc3Cl)nc2n1CCc1ccccc1`, the Inhibition in the assay on Staphylococcus aureus was 10.44%; in the assay on Escherichia coli, 0.77%.

`O=C(Cn1nc2ccc(-c3ccc(Cl)cc3)nn2c1=O)N1CCN(c2ccc(F)cc2)CC1`: the Inhibition in the assay with Staphylococcus aureus is on record as 4.1%; in the assay on Escherichia coli it was -5.18%.

With `Cc1ccc(C)c(NC(=O)Cn2nc3c(N4CCCC(C)C4)nccn3c2=O)c1` (centres undefined), the Inhibition was -2.35% in the assay on Staphylococcus aureus and -6.19% in the assay with Escherichia coli.

Regarding `Cc1ccc(-n2ccn3c(=O)n(Cc4cccc(Cl)c4)nc3c2=O)cc1C`, the values for the Inhibition in the assay with Staphylococcus aureus and in the assay with Escherichia coli were 7.38% and 0.11%, respectively.

For `CCOc1ccc(-n2ccn3c(SCC(=O)Nc4ccc(C)cc4Cl)nnc3c2=O)cc1`, the Inhibition with Staphylococcus aureus is 8.62%; in the assay on Escherichia coli, -1.13%.

For the molecule `Cc1cccc(C)c1NC(=O)CSc1nc2ccccc2n2c(C)nnc12`, the Inhibition with Staphylococcus aureus is listed as 11.69%; in the assay with Escherichia coli, -4.17%.

As to `CC(C)c1ccc(CNC(=O)CCc2nnc3c(N4CCCCC4)nc4ccccc4n23)cc1`, the figures for the Inhibition in the assay with Staphylococcus aureus and with Escherichia coli were 3.73% and -5.19%, respectively.

Turning to `CCOC(=O)c1ccccc1NC(=O)CSc1nc2ccccc2n2c(C(C)C)nnc12`, the Inhibition with Staphylococcus aureus is given as 6%; in the assay on Escherichia coli, -2.48%.
